Experimental data taken from PubChem BioAssay (NCI).
The panel holds about 79,000 compounds, 15% with a hit somewhere; the sample as a whole holds those more often. The source made the active and inactive calls. No stated cut-off is given here; in the data, active means growth inhibition above about 70%; inactive means the rest.

Assay: NCI Yeast Anticancer Drug Screen. Data for the cln2 rad14 strain (AID 165);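 further: 0% = growth equal to vehicle treated cultures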
Settings: S. cerevisiae cln2 rad14 strain, at 50.0 µM, active compounds read high
Method in brief: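 Readout is yeast growth inhibition versus vehicle-treated controls, using a strain with cln2 and rad14 alterations exposed to compound.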
For `Oc1ccccc1C=NCCN=Cc1ccccc1O.[Cu]`, the growth inhibition was -36.4% (inactive). With `CC(NC1=NCCO1)c1ccsc1` (stereo not given) the growth inhibition was 14.8% (inactive). In the case of `Oc1cccc(/C=N\NC(=S)NC2CN3CCC2CC3)c1` (stereo not given), the growth inhibition is reported as -4.45% (inactive). With `COc1ccc2c(c1)C1(C=N2)CCN(C(C)=O)CC1` the growth inhibition was 17.1% (inactive). In the case of `Nc1ccc(Cl)cc1.Nc1ccc(Cl)cc1.Nc1ccc(Cl)cc1.O=C([O-])C(=O)[O-].O=C([O-])C(=O)[O-].[H+].[Ru+5]`, the growth inhibition is reported as 27.5% (inactive). In the case of `CC1=CC(=O)C2=C(C)C[C@H](O)[C@@H]3[C@H](OC(=O)[C@H]3C)[C@@H]12`, the growth inhibition is reported as 17.2% (inactive). With `C1=C(c2ccccc2)CCN(C2(c3ccccc3)CCCCC2)C1` the growth inhibition was -33.5% (inactive). With `Nc1noc(N)n1` the growth inhibition was -23.1% (inactive). For `O=[As](O)(O)Cc1ccccc1`, the growth inhibition was -16.6% (inactive). With `Cn1c(=O)oc(=O)c2ccccc21` the growth inhibition was -3.1% (inactive). In the case of `CN1CN(c2ccccc2)C2(CCN(Cc3csc4ccccc34)CC2)C1=O`, the growth inhibition is reported as -1.3% (inactive). With `CC1=CC23C(COC(=O)C24CO4)C(C(=O)O)=CC3C1C` (stereo not given) the growth inhibition was 27% (inactive). For `Oc1ccccc1C=NC1CCCCC1N=Cc1ccccc1O.[Ni]` (stereo not given), the growth inhibition was -8.6% (inactive). With `CCC(=O)[O-].CCC(=O)[O-].N.N.N.N.[Co+3].[O-][Cl+3]([O-])([O-])[O-]` the growth inhibition was 17.9% (inactive). With `CN(C)CCCN1CCCCC1` the growth inhibition was 3.8% (inactive). With `CCCCOC(=O)c1ccccc1C(=O)OCc1ccccc1` the growth inhibition was -43.7% (inactive). In the case of `O=C(COc1ccc(Cl)cc1)Nc1ccc(Cl)cc1C(=O)c1ccccc1`, the growth inhibition is reported as 18.8% (inactive). With `CN(C(=O)CCl)c1ccccc1` the growth inhibition was 11.2% (inactive). In the case of `Cc1ccc(S(N)(=O)=O)cc1` (tested in a mixture with another compound), the growth inhibition is reported as 10.8% (inactive). For `O=C(CC(O)C(Cl)(Cl)Cl)CC(O)C(Cl)(Cl)Cl` (stereo not given), the growth inhibition was 18% (inactive). With `CCCCCCCC(N)CC(=O)O` (stereo not given) the growth inhibition was -0.7% (inactive). For `N#CC(C#N)C1CN2CCC1CC2` (stereo not given), the growth inhibition was 24.5% (inactive). In the case of `Clc1ccc(C(c2ccc(Cl)cc2)c2ccccn2)cc1`, the growth inhibition is reported as 97.8% (active). In the case of `CC(C)=CC1C(C(=O)OCc2cc3c(cc2Cl)OCO3)C1(C)C` (stereo not given), the growth inhibition is reported as -48.9% (inactive). For `N#CC(C#N)=Cc1ccc(C=C(C#N)C#N)cc1`, the growth inhibition was -14.8% (inactive). With `CCOC(=S)S.[Ag]` the growth inhibition was -31.6% (inactive). With `C/C=C/C(=O)O` the growth inhibition was 10.2% (inactive). In the case of `Nc1ccc(Sc2ccc(N)cc2)cc1`, the growth inhibition is reported as -53.1% (inactive). With `CC(C)NC(=O)N1C2C3CCC(C)(OC3(C)C)C21` (stereo not given) the growth inhibition was -9.35% (inactive). In the case of `NC(=O)Cc1ccccc1`, the growth inhibition is reported as 8.75% (inactive). With `COC(=O)C1=CCCN(C)C1` the growth inhibition was -0.4% (inactive). In the case of `CCOC(=O)/C(=C\c1ccc(N(C)C)cc1)[Se]c1ccccc1`, the growth inhibition is reported as 5% (inactive). In the case of `Cc1cc(F)ccc1[As](=O)(O)O`, the growth inhibition is reported as -17.9% (inactive). With `CC(=O)Nc1ccc([As](=O)(O)O)cc1[N+](=O)[O-]` the growth inhibition was -3.35% (inactive). With `O=C1CC=C2C3CC4N(CCC45c4ccccc4N1C25)C/C3=C\CO` (stereo not given) the growth inhibition was 0% (inactive). For `OCCC[n+]1cccc2ccccc21`, the growth inhibition was -41.6% (inactive). For `CN(N)/N=N/c1nc[nH]c1[N+](=O)[O-]`, the growth inhibition was 4.85% (inactive). For `C[C@H](O)CCC(=O)c1ccoc1`, the growth inhibition was 6.2% (inactive). With `O=C1OC(Br)c2ccccc21` (stereo not given) the growth inhibition was 7% (inactive). In the case of `COc1ccc2nc3c4ccccc4scc-3c2c1`, the growth inhibition is reported as 99.2% (active).

Assay: NCI Yeast Anticancer Drug Screen. Data for the bub3 strain (AID 167)
Settings: S. cerevisiae bub3 mutant strain, at 50.0 µM, active compounds read high
Method in brief: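 Whole-cell yeast assay. The mutant strain was incubated with compounds, and growth inhibition was determined by comparison with vehicle-treated cells.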
In the case of `Oc1ccccc1C=NCCN=Cc1ccccc1O.[Cu]`, the growth inhibition is reported as 3.55% (inactive). With `CC(NC1=NCCO1)c1ccsc1` (stereo not given) the growth inhibition was 3.75% (inactive). In the case of `Oc1cccc(/C=N\NC(=S)NC2CN3CCC2CC3)c1` (stereo not given), the growth inhibition is reported as 7.1% (inactive). With `COc1ccc2c(c1)C1(C=N2)CCN(C(C)=O)CC1` the growth inhibition was -9.75% (inactive). With `Nc1ccc(Cl)cc1.Nc1ccc(Cl)cc1.Nc1ccc(Cl)cc1.O=C([O-])C(=O)[O-].O=C([O-])C(=O)[O-].[H+].[Ru+5]` the growth inhibition was 26.6% (inactive). With `CC1=CC(=O)C2=C(C)C[C@H](O)[C@@H]3[C@H](OC(=O)[C@H]3C)[C@@H]12` the growth inhibition was 6.25% (inactive). With `C1=C(c2ccccc2)CCN(C2(c3ccccc3)CCCCC2)C1` the growth inhibition was 16.5% (inactive). With `Nc1noc(N)n1` the growth inhibition was -18.1% (inactive). For `O=[As](O)(O)Cc1ccccc1`, the growth inhibition was -2.55% (inactive). With `Cn1c(=O)oc(=O)c2ccccc21` the growth inhibition was -27.4% (inactive). In the case of `CN1CN(c2ccccc2)C2(CCN(Cc3csc4ccccc34)CC2)C1=O`, the growth inhibition is reported as -7.1% (inactive). In the case of `CC1=CC23C(COC(=O)C24CO4)C(C(=O)O)=CC3C1C` (stereo not given), the growth inhibition is reported as -8.95% (inactive). With `Oc1ccccc1C=NC1CCCCC1N=Cc1ccccc1O.[Ni]` (stereo not given) the growth inhibition was -0.55% (inactive). With `CCC(=O)[O-].CCC(=O)[O-].N.N.N.N.[Co+3].[O-][Cl+3]([O-])([O-])[O-]` the growth inhibition was 2.05% (inactive). For `CN(C)CCCN1CCCCC1`, the growth inhibition was 7.05% (inactive). In the case of `CCCCOC(=O)c1ccccc1C(=O)OCc1ccccc1`, the growth inhibition is reported as 2.8% (inactive). For `O=C(COc1ccc(Cl)cc1)Nc1ccc(Cl)cc1C(=O)c1ccccc1`, the growth inhibition was 1.1% (inactive). In the case of `CN(C(=O)CCl)c1ccccc1`, the growth inhibition is reported as 9.75% (inactive). For `Cc1ccc(S(N)(=O)=O)cc1` (tested in a mixture with another compound), the growth inhibition was 29.4% (inactive). For `O=C(CC(O)C(Cl)(Cl)Cl)CC(O)C(Cl)(Cl)Cl` (stereo not given), the growth inhibition was 20.4% (inactive). For `CCCCCCCC(N)CC(=O)O` (stereo not given), the growth inhibition was -36.6% (inactive). With `N#CC(C#N)C1CN2CCC1CC2` (stereo not given) the growth inhibition was 4.9% (inactive). For `Clc1ccc(C(c2ccc(Cl)cc2)c2ccccn2)cc1`, the growth inhibition was 98.3% (active). With `CC(C)=CC1C(C(=O)OCc2cc3c(cc2Cl)OCO3)C1(C)C` (stereo not given) the growth inhibition was 14.9% (inactive). For `N#CC(C#N)=Cc1ccc(C=C(C#N)C#N)cc1`, the growth inhibition was -15.8% (inactive). In the case of `CCOC(=S)S.[Ag]`, the growth inhibition is reported as -15.2% (inactive). For `C/C=C/C(=O)O`, the growth inhibition was -0.05% (inactive). In the case of `Nc1ccc(Sc2ccc(N)cc2)cc1`, the growth inhibition is reported as -8.25% (inactive). In the case of `CC(C)NC(=O)N1C2C3CCC(C)(OC3(C)C)C21` (stereo not given), the growth inhibition is reported as -14.9% (inactive). With `NC(=O)Cc1ccccc1` the growth inhibition was -2.45% (inactive). In the case of `COC(=O)C1=CCCN(C)C1`, the growth inhibition is reported as 2.15% (inactive). With `CCOC(=O)/C(=C\c1ccc(N(C)C)cc1)[Se]c1ccccc1` the growth inhibition was 18.6% (inactive). For `Cc1cc(F)ccc1[As](=O)(O)O`, the growth inhibition was 5% (inactive). In the case of `CC(=O)Nc1ccc([As](=O)(O)O)cc1[N+](=O)[O-]`, the growth inhibition is reported as 23.2% (inactive). With `O=C1CC=C2C3CC4N(CCC45c4ccccc4N1C25)C/C3=C\CO` (stereo not given) the growth inhibition was 37% (inactive). In the case of `OCCC[n+]1cccc2ccccc21`, the growth inhibition is reported as 0.95% (inactive). For `CN(N)/N=N/c1nc[nH]c1[N+](=O)[O-]`, the growth inhibition was -12.1% (inactive). With `C[C@H](O)CCC(=O)c1ccoc1` the growth inhibition was -22.1% (inactive). With `O=C1OC(Br)c2ccccc21` (stereo not given) the growth inhibition was -20.1% (inactive). For `COc1ccc2nc3c4ccccc4scc-3c2c1`, the growth inhibition was 99.2% (active).
